PubChem BioAssay (EPA / NIEHS)
Where a structure was tested more than once in an assay, its records may differ in their call. Activity calls are given as the source filed them. Rule for the calls: active = hit-call score of the fitted dose curve at least 0.9, where 1 is the maximum; inactive = score below 0.9.

How the values were obtained:
[1] = read-out: Interleukin-1 alpha (IL1a), IL1A (gene 3552); assay: BSK_LPS_IL1a: BioMAP Diversity Plus: LPS Assay for Interleukin-1 alpha (IL1a) Biomarker Activity (AID 2283080); conditions: primary human HUVEC with PBMC; actives raise or lower the signal
In short: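 HUVEC/PBMC co-culture, LPS system; 24 h after dosing; IL-1a by ELISA; gain or loss of signal fitted bidirectionally vs DMSO baseline.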

[2] = read-out: Monocyte Chemoattractant Protein-1 (MCP1), CCL2 (gene 6347); assay: BSK_LPS_MCP1: BioMAP Diversity Plus: LPS Assay for Monocyte Chemoattractant Protein-1 (MCP1) Biomarker Activity (AID 2283081); conditions: primary human HUVEC with PBMC; actives raise or lower the signal
In short: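 ELISA read-out of MCP-1 after 24 h chemical dosing of a human umbilical vein endothelial cell/peripheral blood mononuclear cell co-culture stimulated with LPS. Gain or loss of signal fitted relative to DMSO controls.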

[3] = BSK_LPS_PGE2: BioMAP Diversity Plus: LPS Assay for Prostaglandin E2 (PGE2) Biomarker Activity (AID 2283082); conditions: primary human HUVEC with PBMC; actives raise or lower the signal
In short: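 LPS-activated HUVEC/PBMC co-culture; cmpd dosed, 24 h; PGE2 by ELISA; bidirectional fit vs DMSO; SRB (0.1%, TCA-fixed, 560 nm) in parallel plates for overt cytotox.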

[4] = read-out: Macrophage colony-stimulating factor (MCSF), CSF1 (gene 1435); assay: BSK_LPS_MCSF: BioMAP Diversity Plus: LPS Assay for Macrophage colony-stimulating factor (MCSF) Biomarker Activity (AID 2283083); conditions: primary human HUVEC with PBMC; actives raise or lower the signal
In short: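 HUVEC + PBMC co-culture (human primary), 24 h post-dose; M-CSF by ELISA; gain/loss of signal fitted bidirectionally vs DMSO baseline.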

[5] = read-out: Tissue Factor, F3 (gene 2152); assay: BSK_LPS_TissueFactor: BioMAP Diversity Plus: LPS Assay for Tissue Factor Biomarker Activity (AID 2283084); conditions: primary human HUVEC with PBMC; actives raise or lower the signal
In short: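 HUVEC/PBMC co-culture, LPS-activated; CD142 ELISA read 24 h post-dose; bidirectional curve fit vs DMSO negative control.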

[6] = read-out: Tumor necrosis factor (Homo sapiens) (UniProt P01375); assay: BSK_LPS_TNFa: BioMAP Diversity Plus: LPS Assay for Tumour Necrosis Factor alpha (TNFa) Biomarker Activity (AID 2283085); conditions: primary human HUVEC with PBMC; actives raise or lower the signal
In short: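 Read-out is ELISA of TNFa in primary human endothelial cell–PBMC co-cultures at 24 h after compound. Activity in either direction was fitted against DMSO.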

[7] = read-out: Vascular cell adhesion molecule 1 (VCAM1), VCAM1 (gene 7412); assay: BSK_LPS_VCAM1: BioMAP Diversity Plus: LPS Assay for Vascular cell adhesion molecule 1 (VCAM1) Biomarker Activity (AID 2283086); conditions: primary human HUVEC with PBMC; actives raise or lower the signal
In short: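 HUVEC + PBMC co-culture, LPS system; compound 24 h; VCAM-1 by ELISA; bidirectional fit vs DMSO control; parallel SRB (0.1%, TCA-fixed, 560 nm) for cytotoxicity.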

CD38, CD38 (gene 952) = assay: BSK_SAg_CD38: BioMAP Diversity Plus: SAg Assay for CD38 Biomarker Activity (AID 2283087); conditions: primary human HUVEC with PBMC; actives raise or lower the signal
In short: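 Human HUVEC plus PBMC co-culture stimulated with superantigen; CD38 measured by ELISA 24 h after chemical dosing. Fluorescence read-out, bidirectional fit against DMSO; cytotoxicity tracked in parallel by SRB and Alamar Blue.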

CD40, CD40 (gene 958) = assay: BSK_SAg_CD40: BioMAP Diversity Plus: SAg Assay for CD40 Biomarker Activity (AID 2283088); conditions: primary human HUVEC with PBMC; actives raise or lower the signal
In short: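 HUVEC/PBMC co-culture, 24 h post-dose; CD40 by ELISA, fluorescence intensity; bidirectional fit vs DMSO negative control.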

CD69, CD69 (gene 969) = assay: BSK_SAg_CD69: BioMAP Diversity Plus: SAg Assay for CD69 Biomarker Activity (AID 2283089); conditions: primary human HUVEC with PBMC; actives raise or lower the signal
In short: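 Values derive from bidirectional fitting relative to DMSO vehicle. Cells: umbilical vein endothelium plus peripheral blood mononuclear cells, treated 24 h before fluorescent ELISA for CD69.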

[8] = read-out: Monocyte Chemoattractant Protein-1 (MCP1), CCL2 (gene 6347); assay: BSK_SAg_MCP1: BioMAP Diversity Plus: SAg Assay for Monocyte Chemoattractant Protein-1 (MCP1) Biomarker Activity (AID 2283090); conditions: primary human HUVEC with PBMC; actives raise or lower the signal
In short: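 MCP-1 levels in the endothelial–PBMC SAg co-culture were quantified by ELISA at 24 h post-dosing; both increases and decreases versus DMSO scored. Cytotoxicity monitored by SRB total protein in parallel cultures.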

[9] = read-out: E-selectin (Homo sapiens) (UniProt P16581); assay: BSK_SAg_Eselectin: BioMAP Diversity Plus: SAg Assay for Eselectin Biomarker Activity (AID 2283091); conditions: primary human HUVEC with PBMC; actives raise or lower the signal
In short: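 E-selectin ELISA readout at 24 h post-dosing in human umbilical vein endothelial cell/PBMC co-culture; gain or loss of signal fitted relative to DMSO baseline.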

[10] = read-out: Monokine induced gamma interferon (MIG), CXCL9 (gene 4283); assay: BSK_SAg_MIG: BioMAP Diversity Plus: SAg Assay for Monokine induced gamma interferon (MIG) Biomarker Activity (AID 2283092); conditions: primary human HUVEC with PBMC; actives raise or lower the signal
In short: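 Values reflect bidirectional fitting of ELISA-measured MIG against DMSO vehicle, taken 24 h after dosing of a co-culture of human umbilical vein endothelial cells and peripheral blood mononuclear cells.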

[11] = read-out: Interleukin-8 (IL8), CXCL8 (gene 3576); assay: BSK_SAg_IL8: BioMAP Diversity Plus: SAg Assay for Interleukin-8 (IL8) Biomarker Activity (AID 2283094); conditions: primary human HUVEC with PBMC; actives raise or lower the signal
In short: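 ELISA read-out of IL-8 in a primary human vascular co-culture (umbilical vein endothelium plus PBMC), taken 24 h after compound addition. Values derive from bidirectional fits against DMSO negative controls.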

[12] = BSK_SAg_Proliferation: Cell Proliferation Assessment in the BioMAP Diversity Plus: SAg Assay (AID 2283095); conditions: primary human HUVEC with PBMC;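 note: relative cell number as total protein by SRB absorbance in sub-confluent culture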
In short: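 Cells (endothelium plus PBMC, human primary) were dosed with chemical, cultured 96 h, fixed in 10% TCA and stained with 0.1% SRB. Absorbance at 560 nm gave relative protein, fitted bidirectionally relative to DMSO.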

[13] = BSK_SAg_SRB: Viability Assessment in the BioMAP Diversity Plus: SAg Assay (AID 2283096); conditions: primary human HUVEC with PBMC;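 note: cells read one day after compound addition; hits may be either gain or loss of signal compared with DMSO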
In short: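 Total protein by sulforhodamine B staining, 24 h after dosing, in HUVEC–PBMC co-culture; DMSO-referenced bidirectional fitting.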

[14] = BSK_SAg_PBMCCytotoxicity: PBMC Cytotoxicity Assessment in the BioMAP Diversity Plus: SAg Assay (AID 2283093); conditions: primary human HUVEC with PBMC;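 note: PBMC viability measured as Alamar Blue reduction fluorescence at 546/580 nm; fitted both ways against DMSO so a hit may be loss or gain of signal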;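 for AC50: PBMC superantigen activated with SEB plus TSST-1 one hour after compound addition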
In short: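 Compound added to 75,000 PBMC/well for 1 h; SEB and TSST-1 then added at 20 ng/mL final each; 90 h incubation; Alamar Blue 6 h; read 546/580 nm ex/em. Activity fitted bidirectionally relative to DMSO baseline.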

Tumor necrosis factor (Homo sapiens), sequence (P01375 whole entry, looked up): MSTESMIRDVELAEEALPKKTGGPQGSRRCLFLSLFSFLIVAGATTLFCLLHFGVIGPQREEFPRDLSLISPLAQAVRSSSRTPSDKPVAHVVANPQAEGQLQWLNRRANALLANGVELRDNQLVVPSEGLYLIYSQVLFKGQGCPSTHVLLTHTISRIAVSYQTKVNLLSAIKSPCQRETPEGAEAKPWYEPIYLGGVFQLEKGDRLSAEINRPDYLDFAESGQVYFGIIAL
E-selectin (Homo sapiens), sequence (P16581 whole entry, looked up): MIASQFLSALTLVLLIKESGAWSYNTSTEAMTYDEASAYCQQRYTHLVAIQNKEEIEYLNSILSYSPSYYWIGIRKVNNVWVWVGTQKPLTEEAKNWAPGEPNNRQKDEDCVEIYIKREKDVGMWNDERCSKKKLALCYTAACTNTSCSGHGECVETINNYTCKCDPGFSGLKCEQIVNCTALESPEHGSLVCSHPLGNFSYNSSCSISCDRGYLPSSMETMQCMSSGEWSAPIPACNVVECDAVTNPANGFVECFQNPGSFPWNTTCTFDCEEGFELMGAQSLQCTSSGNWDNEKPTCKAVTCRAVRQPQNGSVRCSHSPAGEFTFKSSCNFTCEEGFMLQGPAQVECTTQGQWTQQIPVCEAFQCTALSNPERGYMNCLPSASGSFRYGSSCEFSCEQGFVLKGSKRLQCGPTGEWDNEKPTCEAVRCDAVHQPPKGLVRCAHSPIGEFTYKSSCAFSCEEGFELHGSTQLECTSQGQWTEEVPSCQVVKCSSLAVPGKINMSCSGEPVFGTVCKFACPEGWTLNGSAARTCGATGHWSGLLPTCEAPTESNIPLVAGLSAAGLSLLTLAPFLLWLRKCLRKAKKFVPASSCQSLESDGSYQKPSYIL

Row | SMILES | outcome [1] | outcome [2] | outcome [3] | outcome [4] | outcome [5] | outcome [6] | outcome [7] | outcome (CD38, CD38 (gene 952)) | outcome (CD40, CD40 (gene 958)) | outcome (CD69, CD69 (gene 969)) | outcome [8] | outcome [9] | outcome [10] | outcome [11] | outcome [12] | outcome [13] | outcome [14] | AC50 [12] | AC50 [14]
1 | FC(F)(Br)C(F)(F)C(F)(F)C(F)(F)C(F)(F)C(F)(F)Br | inactive | inactive | inactive | inactive | inactive | inactive | inactive | inactive | inactive | inactive | inactive | inactive | inactive | inactive | inactive | inactive |  |  | 
2 | C=CC(F)(F)C(F)(F)C(F)(F)C(F)(F)C(F)(F)C(F)(F)C(F)(F)C(F)(F)C=C | inactive | inactive | inactive | inactive | inactive | inactive |  |  | inactive | inactive | inactive | inactive | inactive | inactive | inactive | inactive | inactive |  | 
3 | C=CC(=O)OCC(F)(F)C(F)(F)C(F)(F)C(F)(F)C(F)(F)C(F)(F)C(F)(F)F | inactive | inactive | inactive | inactive | inactive | inactive | inactive |  | inactive | inactive | inactive | inactive | inactive | inactive | inactive | inactive |  | 20 µM (active) | 
4 | OCC(F)(F)C(F)(F)C(F)(F)F | inactive | inactive | inactive | inactive | inactive | inactive | inactive |  | inactive | inactive | inactive | inactive | inactive | inactive | inactive | inactive |  |  | 
5 | CCCCCCCOC(=O)c1ccccc1C(=O)OCCCCCCC | inactive | inactive | inactive | inactive | inactive | inactive | inactive | inactive | inactive | inactive | inactive | inactive | inactive | inactive | inactive | inactive |  |  | 3.28 µM (active)
6 | O=S(=O)(OCCOC(F)(F)F)C(F)(F)F | inactive | inactive | inactive | inactive | inactive | inactive |  | inactive | inactive | inactive | inactive | inactive | inactive | inactive | inactive | inactive | inactive |  | 
7 | OCC(F)(F)C(F)(F)C(F)(F)C(F)F | inactive | inactive | inactive | inactive | inactive | inactive |  |  | inactive | inactive | inactive | inactive | inactive | inactive | inactive | inactive | inactive |  | 
8 | O=C(O)C(F)(F)C(F)(F)C(F)(F)F | inactive | inactive | inactive | inactive | inactive | inactive |  |  | inactive | inactive | inactive | inactive | inactive | inactive | inactive | inactive | inactive |  | 
9 | O=C(O)C(F)(OC(F)(F)C(F)(OC(F)(F)C(F)(F)C(F)(F)F)C(F)(F)F)C(F)(F)F (stereo unspecified) | inactive | inactive | inactive | inactive | inactive | inactive | inactive |  | inactive | inactive | inactive | inactive | inactive | inactive | inactive | inactive | inactive |  | 
10 | CCCCCCCCC(F)(F)C(F)(F)C(F)(F)C(F)(F)C(F)(F)C(F)(F)F |  | inactive | inactive | inactive | inactive | inactive | inactive | inactive | inactive | inactive | inactive | inactive | inactive | inactive | inactive | inactive |  |  | 
11 | O=C(O)C(F)(F)C(F)(F)F |  | inactive | inactive | inactive | inactive | inactive |  | inactive | inactive | inactive | inactive | inactive | inactive | inactive | inactive | inactive | inactive |  | 
